Measured values reported in PubChem BioAssay (NCI).
This is part of a sample that, as a whole, favours compounds with a hit. Of some 83,000 tested, about 20% had one in any assay.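 Assay: single dose, 48 h. Readout: percent growth (0 = no net growth; negative = cell death). Active: <10.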 A number with no mark means an inactive call. Activity calls are given as the source filed them.

Key:
Assay in all cases: NCI-60 one-dose screen, 48 h (100 = growth as untreated, 0 = no growth, -100 = all killed)
Details in all cases: 10 µM unless noted
DU-145 prostate = test system: DU-145 prostate
K-562 leukemia = test system: K-562 leukemia
MALME-3M melanoma = test system: MALME-3M melanoma
MDA-MB-231 breast = test system: MDA-MB-231 breast
RXF 393 renal = test system: RXF 393 renal
SF-268 CNS = test system: SF-268 CNS
SF-295 CNS = test system: SF-295 CNS
SF-539 CNS = test system: SF-539 CNS
UACC-257 melanoma = test system: UACC-257 melanoma
M14 melanoma = test system: M14 melanoma
HCT-15 colon = test system: HCT-15 colon
SNB-75 CNS = test system: SNB-75 CNS
SNB-19 CNS = test system: SNB-19 CNS
U251 CNS = test system: U251 CNS
PC-3 prostate = test system: PC-3 prostate
SK-MEL-5 melanoma = test system: SK-MEL-5 melanoma
UACC-62 melanoma = test system: UACC-62 melanoma
LOX IMVI melanoma = test system: LOX IMVI melanoma
SK-MEL-28 melanoma = test system: SK-MEL-28 melanoma
HT29 colon = test system: HT29 colon

| Structure (SMILES) | growth (DU-145 prostate) | growth (K-562 leukemia) | growth (MALME-3M melanoma) | growth (MDA-MB-231 breast) | growth (RXF 393 renal) | growth (SF-268 CNS) | growth (SF-295 CNS) | growth (SF-539 CNS) | growth (UACC-257 melanoma) | growth (M14 melanoma) | growth (HCT-15 colon) | growth (SNB-75 CNS) | growth (SNB-19 CNS) [%] | growth (U251 CNS) | growth (PC-3 prostate) | growth (SK-MEL-5 melanoma) | growth (UACC-62 melanoma) | growth (LOX IMVI melanoma) | growth (SK-MEL-28 melanoma) | growth (HT29 colon) |
| --- | --- | --- | --- | --- | --- | --- | --- | --- | --- | --- | --- | --- | --- | --- | --- | --- | --- | --- | --- | --- |
| COc1ccc(-c2cc(-c3cccnc3)nc(S(=O)(=O)CC(=O)Nc3ccc(C)cc3)c2C#N)cc1OC | 95% | 102% | 94.7% | 77.6% | 90.4% | 83.5% | 97.9% | 95.1% | 104% | 111% | 95.1% | 78.7% | 94.6 | 91.7% | 83.7% | 72% | 99.4% | 88.9% | 102% | – |
| Cc1ccc(NC(=O)c2sc3nc4c(cc3c2N)C(=O)CCC4)cc1 | 96.4% | 53.1% | 89.1% | 78% | 108% | 110% | 47.1% | 93.5% | 74% | 85.3% | 58.6% | 86.3% | 72.2 | 86.6% | 73.2% | 53.2% | 69.2% | 93.1% | 84.8% | – |
| CCOC(=O)/C(=C/CC/C(C)=C/CC/C(C)=C/CCc1ccoc1)CC(=O)N1CCCCC1 | 62.8% | 18.1% | 15.2% | -21.9% (active) | 77.8% | 66.4% | 33% | 76.3% | 12.7% | 31.4% | 69.2% | 82.6% | 36 | 66.6% | 28.7% | 9% (active) | 23.8% | – | 36.8% | 55.5% |
| Oc1c(Cl)cc(Oc2cc(Cl)c(O)c(CN3CCOCC3)c2)cc1CN1CCOCC1 | 101% | 81.4% | 105% | 96.6% | 104% | 87.9% | 99.4% | 98.2% | 86.4% | 105% | 82.1% | 88.1% | 86.2 | 96.9% | 81% | 87.5% | 66.8% | 83.3% | 126% | 105% |
| Nc1nc(Nc2ccccc2SSc2ccccc2Nc2nc(N)nc(-c3cccc(Cl)c3)n2)nc(-c2cccc(Cl)c2)n1 | 97% | 81.9% | 104% | 74.8% | 106% | 99.9% | 79.2% | 99.6% | 112% | 95.4% | 69.8% | – | 96.1 | 78.5% | 83.9% | 95.5% | 86.2% | 61.7% | 102% | 104% |
| N#Cc1c(-c2ccccc2)cc(-c2ccccc2)n(CCCC(=O)O)c1=O | 111% | 94.1% | 96.5% | 94.9% | 91.5% | 102% | 93.2% | 102% | 96.5% | 96% | 92.9% | – | 98.7 | 93.3% | 109% | 93.5% | 91% | 95.4% | 108% | 103% |
| C/C(=C\CCc1ccoc1)CC/C=C(\C)CCCN1CCSCC1 | 92.9% | 56.6% | 104% | 80% | 78.8% | 96.4% | 46.9% | 92.1% | 61.1% | 81.6% | 43.3% | 93.4% | 87.8 | 76.7% | 84.3% | 37.8% | 75.3% | – | 88.7% | 45.8% |
| N/C(=N\C(N)=N\c1nc2ccccc2s1)c1ccnc(Cl)c1 | 26.9% | 8.95% (active) | 64.9% | 49.7% | -6.26% (active) | 61.5% | 17.6% | 7.12% (active) | 74.4% | 27.9% | 29.9% | – | 39.4 | 33.8% | 37.9% | 17.3% | 33.9% | 44.9% | 62.2% | 13.7% |
| c1ccc(Nc2ccc(Nc3nc(-c4ccccc4)nc4ccccc34)cc2)cc1 | 75.1% | 6.16% (active) | 109% | 63% | 83% | 93.6% | 55.9% | 86.2% | 100% | 76% | 37.5% | – | 100 | 77% | 74% | 90.3% | 86.6% | 52.4% | 93.7% | 29.7% |
| COc1cc(/C=C/c2cc(/C=C/c3ccc(O)c(OC)c3)n(C(=O)c3ccc(Cl)cc3)n2)ccc1O | 19.9% | 2.24% (active) | 44.6% | 31.8% | 15.3% | 27% | 48% | 10.1% | 63.2% | -1.11% (active) | 14.1% | -2.93% (active) | 45.6 | 16.8% | 4.59% (active) | -32.4% (active) | 22.5% | 13.9% | 19.5% | – |
| N#Cc1c(-c2ccccc2)cc(-c2ccccc2)n(CCCCCCC(=O)O)c1=O | 116% | 94.3% | 94.5% | 94.8% | 92.7% | 97.8% | 94.1% | 97.4% | 109% | 101% | 90.7% | – | 96.3 | 98.1% | 105% | 99.8% | 90.7% | 89.2% | 103% | 97.4% |
| N#CSCC1CC(O)(c2ccccc2)C(c2ccccc2)C(c2ccc(Cl)cc2)O1 (stereo unspecified) | -68.2% (active) | -6.84% (active) | -80.8% (active) | -52.2% (active) | -91.5% (active) | -34.1% (active) | -77.9% (active) | -96.4% (active) | -70.2% (active) | -77.8% (active) | -64.6% (active) | 37.5% | 36.6 | -31.1% (active) | -6.02% (active) | -87.4% (active) | -90.5% (active) | -97.4% (active) | -84% (active) | 1.18% (active) |
| COc1ccc(-c2nc3sc4c(c3c(=O)[nH]2)CCCCCC4)cc1 | 66.6% | 17.8% | 8.18% (active) | 52.6% | 28.4% | 48.6% | 43.6% | 65.1% | 64% | 33.7% | 27.7% | 49.4% | 66 | 46.8% | 70.2% | 53.1% | 24.6% | – | 62.1% | 14.3% |
| O=C1/C=C/[C@@H](O)[C@@H]2C[C@@H](O)C[C@H]2/C=C/CCC[C@H](CO)O1 | 92.9% | 46.8% | 7.5% (active) | 3.23% (active) | -29.9% (active) | 20.6% | 23.9% | 34.8% | 29.9% | 11.6% | 26.2% | 35.7% | 48.8 | 24.1% | 39.5% | -88% (active) | 15.8% | -44.8% (active) | -18.8% (active) | – |
| CC(=O)OC1Oc2cc(C)c(C)cc2-c2oc(=O)c(-c3ccccc3)cc21 (stereo unspecified) | 15% | -0.66% (active) | -4.37% (active) | 43.7% | -35.3% (active) | 36.8% | -39.9% (active) | -37.1% (active) | 74.5% | – | 6.95% (active) | -1.15% (active) | 26.9 | 13.2% | -11.4% (active) | 16.7% | 14.2% | 41.9% | 49% | -23.7% (active) |
| CC(=O)[C@H]1CC[C@H]2[C@@H]3C[C@H](C)C4=CC(=O)CC[C@]4(C)[C@H]3C(=O)C[C@]12C | 112% | 106% | 109% | 108% | 103% | 96.6% | 120% | 98.5% | 102% | – | 97.3% | 89.6% | 100 | 98.2% | 91.2% | 100% | 97.1% | 92.2% | 115% | 101% |
